The list is not random: actives were taken first. Their share in the collection is about 4.1%.
hcDAF12 agonist: activators of H. contortus DAF-12 nuclear receptor; HEK293 hcDAF-12 lit1-tk-luc reporter, luminescence; 0% DMSO, 100% Δ7-dafachronic acid; 370,000 compounds, 1.4% hits; activation, % at 6.8 µM; AID 652067;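 active = activation above the mean of all tested compounds plus 3 SD, cut at about 5.5% in these data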;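 also: 100% = response to 3 µM Δ7-dafachronic acid high control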
ssDAF-12 act: activates DAF-12 receptor from parasite S. stercoralis. HEK293 ssDAF-12/GRIP1 lit1-tk-luc reporter, luminescence; % of 3 µM dafachronic acid response. activation, % at 6.8 µM. 370,000 compounds, 1% hits;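 active = activation above the mean over all tested compounds plus 3 SD, cut at about 0.9% in these data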;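 also: 0% = DMSO-only wells and 100% = 3 µM delta7-dafachronic acid wells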
DAX1 inh-1: inhibitors of DAX1 repression of SF-1 activated StAR promoter. HEK293T StAR-luciferase reporter, SF-1/DAX-1 repression relief. inhibition, % at 6.8 µM. 370,000 compounds, 1.1% hits. AID 652010;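 active = inhibition above the mean over all tested compounds plus 3 SD, cut at about 3.6% in these data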;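 also: 0% = DAX-1 cells with DMSO and 100% = cells lacking DAX-1 with DMSO; higher inhibition means more luminescence from relief of DAX-1 repression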
hgDAF12 agonist: activates the H. glycines DAF-12 receptor ligand-binding domain; HEK293 GAL4-hgDAF12 UAS-luciferase reporter, agonist luminescence; normalized to butyrate control; activation, % at 6.8 µM; 370,000 compounds, 1.8% hits;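 active = activation above a cutoff set at the mean of all screened compounds plus 3 SD, cut at about 10% in these data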;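 also: 0% = DMSO wells and 100% = sodium butyrate wells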
DAX1 inh-2: NR0B1 (DAX1) inhibition; HEK293 Gal4-DAX1 luciferase reporter, luminescence; inhibition, % at 6.75 µM; AID 504766; 340,000 compounds, 0.99% hits;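 active = inhibition above the mean over all tested compounds plus 3 SD, cut at about 4.2% in these data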;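 also: 0% = DAX1-transfected cells with DMSO and 100% = empty-vector control cells with DMSO; inhibition shows as a rise in luminescence from relieved DAX1 repression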
Target sequence (P51843 207-470 limits assumed): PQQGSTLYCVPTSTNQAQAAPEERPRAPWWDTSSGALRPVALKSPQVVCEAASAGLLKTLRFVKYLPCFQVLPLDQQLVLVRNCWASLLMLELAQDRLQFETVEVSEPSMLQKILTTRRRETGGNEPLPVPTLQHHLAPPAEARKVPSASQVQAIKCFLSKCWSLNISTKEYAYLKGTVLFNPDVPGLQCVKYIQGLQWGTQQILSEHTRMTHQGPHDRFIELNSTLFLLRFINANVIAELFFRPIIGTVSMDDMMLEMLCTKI
The depositor's hits bear a star.

How did CCOC(=O)C(C)(CC)NC(=O)CSP(=S)(OCC)OCC (configuration not stated) do in these assays?
hcDAF12 agonist: -1.7; ssDAF-12 act: -1.7; DAX1 inh-1: 0.1; hgDAF12 agonist: -2.9; DAX1 inh-2: -0.1

How did Clc1cc(Cl)cc(NC2=NCCS2)c1 do in these assays?
hcDAF12 agonist: -1.7; ssDAF-12 act: -1.0; DAX1 inh-1: 0.0; hgDAF12 agonist: -1.5; DAX1 inh-2: -1.2

How did COc1ccc(-c2nn(CCC#N)cc2C(=O)Nc2ccccc2Br)cc1[N+](=O)[O-] do in these assays?
hcDAF12 agonist: -2.0; ssDAF-12 act: -1.6; DAX1 inh-1: 0.1; hgDAF12 agonist: -0.4; DAX1 inh-2: 4.9*

Results for NC(Cc1ccc(Cl)cc1)c1csc(Nc2ccccn2)n1 (configuration not stated) ?
hcDAF12 agonist: -0.4; ssDAF-12 act: -1.1; DAX1 inh-1: -1.3; hgDAF12 agonist: -0.1

How did COC(=O)c1c2[n+](cc3cc(OC)c(OC)cc13)CCc1cc(OC)c(OC)cc1-2 do in these assays?
hcDAF12 agonist: -0.1; ssDAF-12 act: -1.5; DAX1 inh-1: 0.0; hgDAF12 agonist: 1.3; DAX1 inh-2: 4.5*

What do the screens show for `COc1cc(C(O)CNC(C)C)cc(F)c1OC` (configuration not stated)?
hcDAF12 agonist: 0.2; ssDAF-12 act: -1.5; DAX1 inh-1: -0.6; hgDAF12 agonist: 1.2; DAX1 inh-2: 1.7

Results for Cc1nc2ncnn2c(C)c1CCC(=O)N1CCC2(CC1)OCCO2 ?
hcDAF12 agonist: -1.1; ssDAF-12 act: -1.8; DAX1 inh-1: -0.4; hgDAF12 agonist: -1.0; DAX1 inh-2: 4.6*

Results for CN1CCCN(C(=O)COc2ccc(Br)cc2)CC1 ?
hcDAF12 agonist: 0.7; ssDAF-12 act: 0.1; DAX1 inh-1: -0.2; hgDAF12 agonist: 1.6; DAX1 inh-2: 1.6

What do the screens show for `CCn1c(=O)cc(OCC(=O)N2CCC3(CC2)OCCO3)c2ccccc21`?
hcDAF12 agonist: 1.4; ssDAF-12 act: -1.0; DAX1 inh-1: 0.9; hgDAF12 agonist: 0.4; DAX1 inh-2: 4.4*

Results for C=CCn1c(O)c(C(CC)=NCc2ccco2)c(=O)[nH]c1=O ?
hcDAF12 agonist: -0.4; ssDAF-12 act: -0.4; DAX1 inh-1: -0.4; hgDAF12 agonist: -0.4; DAX1 inh-2: 4.9*

What do the screens show for `NC(Cc1ccccc1)c1csc(Nc2ccccn2)n1` (configuration not stated)?
hcDAF12 agonist: 3.9; ssDAF-12 act: 0.3; DAX1 inh-1: 1.7; hgDAF12 agonist: 10.7*

What do the screens show for `Cc1ccc(N2C(=O)/C(=C/N3CCN(C(=O)c4ccco4)CC3)C(=O)NC2=S)cc1C`?
hcDAF12 agonist: -0.3; ssDAF-12 act: -0.9; DAX1 inh-1: 0.4; hgDAF12 agonist: -0.1; DAX1 inh-2: 0.8

Results for COc1cc(C2c3cc(O)c(OC)cc3CC3C(=O)OCC32)ccc1O (configuration not stated) ?
hcDAF12 agonist: -0.6; ssDAF-12 act: -1.4; DAX1 inh-1: 1.1; hgDAF12 agonist: -1.6; DAX1 inh-2: 4.8*

How did COc1ccccc1N1CCN(Cc2ccc(Br)s2)CC1 do in these assays?
hcDAF12 agonist: -1.3; ssDAF-12 act: 0.8; DAX1 inh-1: -0.6; hgDAF12 agonist: 1.0; DAX1 inh-2: 6.5*

How did COc1ccc(OC(=O)N(C)C[C@@H]2OCc3cnnn3CCCC(=O)N([C@H](C)CO)C[C@@H]2C)cc1 do in these assays?
hcDAF12 agonist: -0.8; ssDAF-12 act: -1.1; DAX1 inh-1: 1.5; hgDAF12 agonist: -1.6; DAX1 inh-2: 2.0

Results for Cn1cccc1/C=C1\C(=O)NC(=O)N(Cc2ccccc2Cl)C1=O ?
hcDAF12 agonist: 1.1; ssDAF-12 act: -1.0; DAX1 inh-1: -0.4; hgDAF12 agonist: -0.1; DAX1 inh-2: 3.5

Results for O=C1OC(c2ccc(Br)cc2)=N/C1=C\N1CC2CC(C1)c1cccc(=O)n1C2 (configuration not stated) ?
hcDAF12 agonist: -2.4; ssDAF-12 act: -1.9; DAX1 inh-1: -0.3; hgDAF12 agonist: 0.6; DAX1 inh-2: 0.3

How did Cc1nn(Cc2ccccc2)c(C)c1C=C1C(=O)NC(=S)NC1=O do in these assays?
hcDAF12 agonist: 6.1*; ssDAF-12 act: -0.9; DAX1 inh-1: -0.1; hgDAF12 agonist: -0.9; DAX1 inh-2: 0.5

Results for CC[C@H](C(N)=O)N1CCCC1=O ?
hcDAF12 agonist: -2.7; ssDAF-12 act: -1.2; DAX1 inh-1: 0.2; hgDAF12 agonist: 0.8

What do the screens show for `COc1cc(C2c3cc4c(c(O)c3CC3COC(=O)C32)OCO4)cc(OC)c1OC` (configuration not stated)?
hcDAF12 agonist: -0.5; ssDAF-12 act: -0.1; DAX1 inh-1: 3.4; hgDAF12 agonist: -6.7; DAX1 inh-2: 0.6

How did Fc1ccccc1CCNCc1cccc2ccccc12 do in these assays?
hcDAF12 agonist: 1.3; ssDAF-12 act: -1.9; DAX1 inh-1: 0.0; hgDAF12 agonist: 0.2; DAX1 inh-2: -1.0

Results for COc1ccccc1N1CCN(Cc2ccccc2)CC1 ?
hcDAF12 agonist: -0.3; ssDAF-12 act: -1.6; DAX1 inh-1: 0.1; hgDAF12 agonist: 1.5; DAX1 inh-2: 0.3

Results for CCCCN1C(=O)NC(=O)C2(Cc3c(nc4ccccn4c3=O)N3CCc4ccccc4C32)C1=O (configuration not stated) ?
hcDAF12 agonist: 6.0*; ssDAF-12 act: 0.1; DAX1 inh-1: 0.3; hgDAF12 agonist: 0.2; DAX1 inh-2: -0.9

What do the screens show for `N#CC1=C(N)Oc2c(c(=O)sc3ccccc23)C1c1cccnc1` (configuration not stated)?
hcDAF12 agonist: -0.5; ssDAF-12 act: -1.8; DAX1 inh-1: 4.1*; hgDAF12 agonist: -0.2; DAX1 inh-2: -1.0

How did C=C1C(C)C2C(Cc3ccccc3)NC(=O)C23C(OC(C)=O)C=CC(C)(O)CC(C)CC=CC3C1O (configuration not stated) do in these assays?
hcDAF12 agonist: 0.6; ssDAF-12 act: -0.9; DAX1 inh-1: 3.8*; hgDAF12 agonist: -3.2; DAX1 inh-2: 4.2*

What do the screens show for `Cc1ccc(C(=O)C2CN(C)CC2C(=O)c2ccc(C)cc2)cc1` (configuration not stated)?
hcDAF12 agonist: 0.4; ssDAF-12 act: -0.9; DAX1 inh-1: 1.1; hgDAF12 agonist: 11.4*; DAX1 inh-2: 2.0

How did Cc1ccc(/C=C2\C(=O)NC(=S)N(c3ccccc3F)C2=O)s1 do in these assays?
hcDAF12 agonist: 0.8; ssDAF-12 act: -1.9; DAX1 inh-1: 0.0; hgDAF12 agonist: -0.7; DAX1 inh-2: 1.2

How did Cc1cc(C(=O)Nc2ccccc2)nn1C(C)(C)C do in these assays?
hcDAF12 agonist: 1.6; ssDAF-12 act: -0.7; DAX1 inh-1: 0.8; hgDAF12 agonist: 4.5; DAX1 inh-2: 2.7

What do the screens show for `Cc1cc([P+](=O)O)c(C)n1-c1ccc(Br)cc1`?
hcDAF12 agonist: 4.5; ssDAF-12 act: 1.5*; DAX1 inh-1: -0.4; hgDAF12 agonist: 1.3; DAX1 inh-2: -0.4
